# Bioassay records: PubChem BioAssay, several laboratories
# Sampled rows, rich in hits. Any-hit rate of the full collection: about 12%.
# INS promoter inh: inhibitors of insulin promoter-driven GFP, primary screen, imaging, TRM-6 cells (human fetal islet line), eGFP reporter, cell count; actives 0.9% (n = 130,000); AID 1273, 2008; inhibition, % at 2 µM; reporter expression induced with tamoxifen;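 active = inhibition above the mean plus 3 SD, with well images judged a real hit on visual review, cut at about 60% in these data, passing the limit was not always enough; inconclusive = inhibition over the cutoff but images rejected on review; inactive = inhibition not above the cutoff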
# Ins promoter up: insulin promoter activators in MIN6 cells, imaging, high-content screening, mouse beta cells; actives 0.3% (n = 190,000); MIN6 insulin promoter-GFP reporter; hits give high values; z-score at 5 µM;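 active = z-score above 3 at 5 µM with at least 500 cells counted in the well; inconclusive = wells under 500 cells, flagged as cytotoxic or low count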
# WT yeast gro inh: growth inhibition of WT strain, primary screen, mitochondrial fusion inhibitor project, WT and mutant strains, chemical genetic. inhibition, % at 10 µM. actives 2.1% (n = 190,000). mitochondrial fusion phenotypic screen; in the data active = inhibition above about 58%; tested in S. cerevisiae
# Cl transport mod: KCC2 cotransporter modulators, thallium flux, primary screen, cell-based, HEK293 KCC2, FluoZin-2 fluorescence, MLSMR | Solute carrier family 12 member 5 (Homo sapiens), Q9H2X9 | KCC2 cells, thallium flux FluoZin-2 fluorescence | B-score of Tl+ flux slope (higher = more flux/activation; lower = inhibition) at 10 µM | actives 2.2% (n = 190,000) | AID 1456, 2008;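 active = thallium flux slope and its plate-corrected score both differing from the plate sample mean at a set confidence after two filtering rounds, in either direction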;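 also: slope of fluorescence scaled to starting intensity during 10 to 20 s after thallium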
# Target sequence (Q9H2X9 whole entry, looked up): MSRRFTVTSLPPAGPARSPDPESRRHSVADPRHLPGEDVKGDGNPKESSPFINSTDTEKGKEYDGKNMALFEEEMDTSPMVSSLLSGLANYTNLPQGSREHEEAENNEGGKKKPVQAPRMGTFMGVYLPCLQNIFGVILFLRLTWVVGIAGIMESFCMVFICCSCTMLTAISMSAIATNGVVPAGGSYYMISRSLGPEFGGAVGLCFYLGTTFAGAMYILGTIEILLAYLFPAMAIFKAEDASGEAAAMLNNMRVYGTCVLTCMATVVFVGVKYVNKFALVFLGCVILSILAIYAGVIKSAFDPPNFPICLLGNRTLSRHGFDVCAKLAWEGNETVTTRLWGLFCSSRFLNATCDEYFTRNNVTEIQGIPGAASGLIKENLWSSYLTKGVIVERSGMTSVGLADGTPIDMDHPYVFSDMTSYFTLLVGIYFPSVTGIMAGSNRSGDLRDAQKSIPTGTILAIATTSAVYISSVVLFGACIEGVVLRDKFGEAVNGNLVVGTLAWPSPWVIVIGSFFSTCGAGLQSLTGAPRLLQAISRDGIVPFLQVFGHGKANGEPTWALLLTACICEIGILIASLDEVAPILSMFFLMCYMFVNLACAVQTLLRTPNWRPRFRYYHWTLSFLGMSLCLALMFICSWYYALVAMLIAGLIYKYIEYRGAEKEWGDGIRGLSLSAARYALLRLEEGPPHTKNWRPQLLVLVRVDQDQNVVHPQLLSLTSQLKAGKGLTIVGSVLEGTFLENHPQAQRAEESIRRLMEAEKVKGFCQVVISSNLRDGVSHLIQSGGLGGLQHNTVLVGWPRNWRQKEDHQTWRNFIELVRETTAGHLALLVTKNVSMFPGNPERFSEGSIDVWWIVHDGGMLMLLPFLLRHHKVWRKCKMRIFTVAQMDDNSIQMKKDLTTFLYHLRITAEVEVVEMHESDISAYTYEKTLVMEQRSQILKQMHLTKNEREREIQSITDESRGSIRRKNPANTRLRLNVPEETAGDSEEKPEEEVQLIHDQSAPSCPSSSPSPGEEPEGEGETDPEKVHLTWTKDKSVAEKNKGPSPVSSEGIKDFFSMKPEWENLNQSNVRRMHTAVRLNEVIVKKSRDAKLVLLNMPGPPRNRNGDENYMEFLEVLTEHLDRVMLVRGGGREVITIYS
# ROMK mod: ROMK potassium channel modulators, primary screen, cell-based, thallium flux, MLSMR library; ATP-sensitive inward rectifier potassium channel 1 (Homo sapiens), P48048; Tet-inducible ROMK, thallium flux fluorescence; actives lie on both sides; B-score at 10 µM; actives 2% (n = 130,000); AID 1918, 2009;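 active = signal ratio slope over the read window, or its plate-corrected B-score, at least 3 SD from the plate mean, either direction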;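 also: B-score of the F/F0 ratio slope over 7 to 12 s after thallium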
# L major viab: Leishmania major promastigote growth inhibition, primary screen. inhibition, % at 10 µM. AID 1063, 2008. Leishmania major promastigotes, resazurin fluorescence viability. actives 9% (n = 200,000); in the data active = inhibition above about 50%;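 also: promastigotes grown with compound for 44 hours at 28 °C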
# The depositor's hits bear a star; ? = inconclusive; . = no result given.
SMILES,INS promoter inh,Ins promoter up,WT yeast gro inh,Cl transport mod,ROMK mod,L major viab
COCCNC(=S)Nc1ccc2nc(N3CCCC3)cc(C)c2c1,-8,0.04,15,-0.019,-0.22,100*
CCCCc1c(O)nc2sccn2c1=O,34,1.5,-4,-0.2,0.28,31
Cc1ccc(-c2nn(-c3ccccc3)cc2/C=C2\SC(=S)N(CC(=O)O)C2=O)cc1,.,0.91,.,-0.42,.,.
O=C(Nc1ccccc1)c1ccc(NC2CCCCC2)c(S(=O)(=O)N2CCOCC2)c1,-242,0.07,25,-0.86,-0.17,61*
CC(C)Oc1cccc(C(=O)Nc2ccc(NC(=O)c3ccco3)cc2)c1,.,.,7,.,0.59,-2
COc1ccc(C(=O)c2cnc3ccccc3c2-c2ccccc2)cc1,.,-0.22,5,-0.64,-0.96,30
O=C(COc1ccccc1)NCCc1cn2ccsc2n1,.,0.28,-7,0.27,.,-4
CCCS(=O)(=O)N1CCN(c2cc3c(cc2[N+](=O)[O-])n(C)c(=O)n3C)CC1,.,-0.91,-3,0.52,-0.4,0
O=C(NC(NNc1ccc([N+](=O)[O-])cc1)(C(F)(F)F)C(F)(F)F)c1ccc(Cl)cc1,0,0.31,78*,-0.41,-0.11,4
CCCCc1c(C)nc2ccccc2c1SCCC#N,53,-0.23,8,-1,-0.86,3
COc1ccc(C[C@H]2CN3C(=NC[C@H]3C)N2CCNC(=O)c2ccc(C)c(Br)c2)cc1,.,-0.9,-5,-1.2,.,53*
COc1ccc(C(=O)CCN2CCCCCC2)cc1,7,-0.59,2,.,0.16,85*
O=C1NC(=O)/C(=C/c2ccc(N3CCOCC3)o2)N1,.,0.42,.,0.55,.,.
COc1ccc(C(=O)COC(=O)CSCc2c(C)noc2C)cc1OC,-14,1.3,-3,.,0.29,1
CC(=O)N(Cc1cc(=O)[nH]c2ccccc12)c1cccc(C)c1,.,0.56,65*,.,-0.035,-3
CSc1ccc(NC(=O)N2CC=C(n3c(=O)[nH]c4ccccc43)CC2)cc1,64*,-0.41,-8,-1,1.8,27
CN(C)C(C)(C)C#CCC(c1ccccc1)c1ccccc1,.,0.21,5,0.027,-1.7,100*
Cc1cc(C)cc(NS(=O)(=O)c2ccc3c(c2)c(=O)n(C)c(=O)n3C)c1,27,-1.2,-9,.,-0.063,97*
CN(C)S(=O)(=O)N1CCC(Cc2ccccc2)CC1,23,0.33,10,-0.31,.,-10
Cc1nnc(SCC(=O)Nc2ccc(Cl)cn2)s1,-5,-0.12,-13,-0.09,-0.013,57*
Cc1ccc(C(=O)NCC(=O)OCC(=O)c2ccc3c(c2)NC(=O)CO3)cc1C,36,0.09,-2,0.62,1.5,-4
COc1cc(C=Nc2c(C)cc(C)cc2C)ccc1OC(C)=O,54,0.15,15,-0.82,0.6,4
COc1cccc2c(=O)n(CC(=O)Nc3ccc(F)cc3F)ccc12,.,0.01,-2,.,.,-9
O=C(COC(=O)Cc1ccc(Cl)cc1Cl)Nc1ccc(OC(F)F)cc1,12,0.15,30,-0.9,-0.44,70*
CCC(C)C(NC(N)=O)C(=O)Nc1ccc(C)c(Cl)c1 (stereo not drawn),19,0.97,-12,0.39,.,58*
SMILES,INS promoter inh,Ins promoter up,WT yeast gro inh,Cl transport mod,ROMK mod,L major viab
CN(C)CCCN(C(=O)CCc1ccccc1)c1nc2c(F)cccc2s1,-76,-0.17,60*,-0.4,0.0083,41
CN(/C=C1/C(=O)CNC1=O)CCO,-6,1.1,-18,-0.064,-0.091,-2
COC(=O)C1(C)NC(c2ccco2)C2C(=O)N(c3ccc(F)cc3)C(=O)C21 (stereo not drawn),.,-0.11,-19,0.094,0.71,-6
CC(=O)Nc1ccc(OCC(O)CN2C(C)(C)CC(O)CC2(C)C)cc1 (stereo not drawn),-3,0.47,-10,0.0044,1.4,-4
CCOC(=O)C1CCN(c2c(C(=O)c3ccccc3)cnc3ccc(CC)cc23)CC1,.,0.19,76*,-0.47,1.4,55*
COc1ccc(S(=O)(=O)N2CCCCCC2)cc1,-10,.,3,0.61,-0.34,-4
Cc1ccc(NS(=O)(=O)c2ccc(CCC(=O)NCc3cccnc3)cc2)cc1,-137,-0.21,5,0.17,-2.2,0
CN(C)c1ccc(-c2nnn(CC(=O)Nc3ccccc3N3CCOCC3)n2)cc1,.,1.8,26,-0.85,.,2
CC(C)Oc1ccc(C(=O)CCN2CCCCC2)cc1,53,-0.09,3,-0.076,0.009,90*
Cc1ccccc1CC1(CO)CCCN(Cc2nc(-c3cccs3)oc2C)C1 (stereo not drawn),-57,-0.14,31,-0.031,-1.2,55*
O=C(CCCCCCCCC(=O)N/N=C/c1ccco1)N/N=C/c1ccco1,31,0.52,9,-0.017,-0.35,1
C=CCNC(=O)c1onc(CCl)c1C(=O)OC,.,-0.22,-21,-0.068,1.2,101*
O=C1/C(=C\c2ccncc2)SC(=S)N1C1CCCCC1,-7,0.4,13,-0.022,0.0013,65*
COc1ccc(-c2cnnn2-c2ccc(NC(=O)c3ccc(S(=O)(=O)N4CCCCC4)cc3)cc2)cc1,.,-0.71,8,0.39,0.69,99*
C=CC[n+]1c(C)csc1Nc1ccc(C)cc1,2,-0.78,18,.,0.17,27
Cc1nn2c(N3CCN(C(=O)c4ccco4)CC3)cc(C(C)(C)C)nc2c1-c1ccccc1,40,-0.45,-4,.,0.56,57*
CCN(CCCNC(=O)CC(C(=O)N1CCc2ccccc21)n1ccnc1)c1ccccc1 (stereo not drawn),-100,-0.4,7,-4,.,100*
CCN(CC)CC(=O)n1c2c(c3ccccc31)CCCC2,15,0.05,13,-0.27,.,-4
Cc1noc(NS(=O)(=O)c2ccc(NC(=O)c3ccc(N4C(=O)c5ccccc5C4=O)cc3)cc2)c1C,-29,-0.26,0,0.92,0.62,-6
COc1ccc(/C(O)=C2/C(=O)C(=O)N(CCCC(=O)O)C2c2ccc(OC)cc2)cc1 (stereo not drawn),-38,0.01,-8,1,.,-4
Cc1ccc(C(O)CN2C3=NCCN3c3ccccc32)cc1 (stereo not drawn),-8,-0.97,-6,0.045,.,96*
COc1ccc(NC(=S)Nc2ccc(C)c(S(=O)(=O)N3CCCCC3)c2)cc1,19,-0.4,-19,0.32,-0.48,76*
Clc1ccc(OCc2nnc(SCCN3CCCCC3)n2Cc2ccco2)cc1,.,.,16,-0.62,.,100*
COc1ccc2cc(C)c3nnc(SCC(=O)Nc4nc(-c5ccccc5)cs4)n3c2c1,.,-0.11,16,1.2,.,0
COc1cc(-c2nc(CN3CCN(CC(C)C)C(=O)[C@@H]3C)c(C)o2)ccc1F,-270,0.1,18,-0.75,0.46,-4
